From PubChem BioAssay (Tox21)
Unmarked numbers belong to inactive results. The source made the active and inactive calls. The call rests on the fitted dose curve.

Each compound was assayed against Acetylcholinesterase (Homo sapiens) (UniProt P22303) (assay: Acetylcholinesterase (AChE) small molecule antagonists: enzyme-based qHTS assay with human liver microsomes (AID 1347399; further: nearly all actives have a fitted effect of over 60% in size)). Conditions: Potency: qHTS inhibition; outcome: qHTS inhibition; series mostly up to 115 µM; activity change, negative = inhibition: at the top concentration.
Acetylcholinesterase (Homo sapiens), sequence (P22303 whole entry, looked up): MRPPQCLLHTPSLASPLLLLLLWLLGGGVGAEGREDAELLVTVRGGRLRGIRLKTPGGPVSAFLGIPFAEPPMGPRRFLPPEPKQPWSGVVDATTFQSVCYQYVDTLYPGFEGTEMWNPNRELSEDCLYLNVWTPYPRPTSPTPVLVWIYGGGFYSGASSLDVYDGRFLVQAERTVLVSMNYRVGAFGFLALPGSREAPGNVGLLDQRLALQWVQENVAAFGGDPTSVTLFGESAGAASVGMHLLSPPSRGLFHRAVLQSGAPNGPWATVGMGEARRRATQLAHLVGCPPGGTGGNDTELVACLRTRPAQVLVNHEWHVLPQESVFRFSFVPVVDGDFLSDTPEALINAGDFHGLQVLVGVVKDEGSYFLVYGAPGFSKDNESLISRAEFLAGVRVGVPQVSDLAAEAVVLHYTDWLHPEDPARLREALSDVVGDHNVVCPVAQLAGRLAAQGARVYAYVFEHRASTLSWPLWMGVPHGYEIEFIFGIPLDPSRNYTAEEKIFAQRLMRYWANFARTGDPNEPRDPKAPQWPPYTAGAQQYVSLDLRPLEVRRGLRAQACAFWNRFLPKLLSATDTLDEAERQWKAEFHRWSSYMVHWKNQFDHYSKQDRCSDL
How it was run: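 Recombinant human AChE (50 mU/mL in the enzyme mix) and human liver microsomes (0.25 mg/mL final) were preincubated with compound and NADPH (0.25 mg/mL final) for 30 min at 37 C. Acetylthiocholine/DTNB was then added; thiocholine was read colorimetrically after 10 min at room temperature.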
On the % scale 0 is the no-effect control and ±100 the full control effect.

| SMILES | activity change, negative = inhibition | outcome |
| --- | --- | --- |
| CN1CCN(c2cc3c(nn2)Oc2ccccc2N3C)CC1 | 1.76% [at 23.6 µM] | – |
| CCCCCCC[N+](CC)(CC)CCCCc1ccc(Cl)cc1 | 1.18% [at 53 µM] | – |
| CCN(CC)CCNC(=O)c1cc(Cl)c(N)cc1OC | 0.59% [at 53 µM] | – |
| CC1=C(/C=C/C(C)=C\C=C\C(C)=C\C(=O)O)C(C)(C)CCC1 | 0.142% | – |
| Cc1nc(Nc2ncc(C(=O)Nc3c(C)cccc3Cl)s2)cc(N2CCN(CCO)CC2)n1 | -0.333% [at 53 µM] | – |
| N#C/C(=C1/SC[C@@H](c2ccc(Cl)cc2Cl)S1)n1ccnc1 | 0.342% [at 53 µM] | – |
| Cc1ccc(C(=O)C(C)CN2CCCCC2)cc1 (stereo not given) | -0.168% [at 53 µM] | – |
| O=C(OCC(O)CO)c1ccccc1Nc1ccnc2cc(Cl)ccc12 (stereo not given) | -2.66% [at 53 µM] | – |
| Cc1nc2n(c(=O)c1CCN1CCC(c3noc4cc(F)ccc34)CC1)CCCC2 | 0.877% [at 53 µM] | – |
| CCCCCCCCCCCCCCCC[N+](C)(C)CCN(Cc1ccc(OC)cc1)c1ncccn1 | -0.168% [at 53 µM] | – |
| C[n+]1ccn(Cc2ccccc2)c1 | 0.603% | – |
| Clc1ccc2c(c1)CCc1cccnc1C2=C1CCNCC1 | 0.724% [at 53 µM] | – |
| C[C@@H]1CCC[C@H](C)N1CCCC(O)(c1ccccc1)c1ccccn1 (stereo not given in full) | 0.84% [at 53 µM] | – |
| Oc1cc2c(cc1O)[C@H]1c3ccc(O)c(O)c3OC[C@@]1(O)C2 | -5.52% | – |
| CN(C)CCC[C@@]1(c2ccc(F)cc2)OCc2cc(C#N)ccc21 | 2% [at 53 µM] | – |
| NS(=O)(=O)c1cc2c(cc1Cl)NC(CC1CCCC1)NS2(=O)=O (stereo not given) | 1.02% [at 53 µM] | – |
| CN(C(=O)CCCOc1ccc2[nH]c(=O)ccc2c1)C1CCCCC1 | 0.84% [at 53 µM] | – |
| Cc1c(C)n(CCN(C)C)c2ccc(C(=O)OCCN(C)C)cc12 | 5.03% [at 53 µM] | – |
| O=C1NC2CCCCN2C12CCN(CCCN1c3ccccc3CCc3ccc(Cl)cc31)CC2 (stereo not given) | 0.166% [at 53 µM] | – |
| CC1=C(/C=C/C(C)=C/C=C/C(C)=C/C=O)C(C)(C)CCC1 | 9.75% | – |

| SMILES | activity change, negative = inhibition | outcome |
| --- | --- | --- |
| CO/N=C1\CN(c2nc3c(cc2F)c(=O)c(C(=O)O)cn3C2CC2)CC1CN (stereo not given) | – | inactive |
| COc1ccc2cc1Oc1ccc(cc1)C[C@H]1c3c(cc4c(c3Oc3cc5c(cc3OC)CCN(C)[C@@H]5C2)OCO4)CCN1C | 2.88% [at 53 µM] | – |
| CN1CCCCC1CCN1c2ccccc2Sc2ccc(S(C)=O)cc21 (stereo not given) | -1.1% [at 53 µM] | – |
| COc1ccnc2c1CCCCC2S(=O)c1nc2ccccc2[nH]1 (stereo not given) | 0.875% [at 53 µM] | – |
| O=[N+]([O-])c1cccc(S(=O)(=O)NCCNS(=O)(=O)c2cccc([N+](=O)[O-])c2)c1 | 1.85% [at 53 µM] | – |
| CN1C(=O)N(c2ccccc2Br)Cc2cnc(Nc3ccc4c(c3)OCC(CO)O4)nc21 (stereo not given) | 0.722% | – |
| c1ccc2c(c1)CCCC2C1=NCCN1 (stereo not given) | -2.35% [at 53 µM] | – |
| CCN(CC)CCNC(=O)c1ccc(NC(C)=O)cc1 | -2.35% [at 53 µM] | – |
| CN1CCC(=C2c3ccccc3CCc3sccc32)CC1 | 0.153% [at 53 µM] | – |
| O=C(CCCN1CCN(c2ccccn2)CC1)c1ccc(F)cc1 | -3.39% [at 53 µM] | – |
| O=C(O)c1cccc(N(Cc2cccnc2)c2ccc(OC(F)F)c(OC(F)F)c2)c1 | -0.0584% | – |
| Cc1cc(=O)oc2cc(N(C)C)ccc12 | 6.03% | – |
| COc1cc(-c2ccc(N=C=O)c(OC)c2)ccc1N=C=O | 0.162% [at 53 µM] | – |
| CN1C[C@H]2c3ccccc3Oc3ccc(Cl)cc3[C@@H]2C1 | -0.34% [at 53 µM] | – |
| CCCOC(=O)c1ccc(O)cc1 | 2.8% | – |
| CCCCCCCCCCCC[N+](C)(C)CCCCCCCCCCCC | 15.9% | – |
| CN1CCN2c3ccccc3Cc3ccccc3C2C1 (stereo not given) | 0.873% [at 53 µM] | – |
| [O-][n+]1cccc(/C(Cl)=N/OC[C@@H](O)CN2CCCCC2)c1 | -2.18% [at 53 µM] | – |
| CCC1=C[C@@H]2CN(C1)Cc1c([nH]c3ccccc13)[C@@](C(=O)OC)(c1cc3c(cc1OC)N(C)[C@H]1[C@@](O)(C(=O)OC)[C@H](OC(C)=O)[C@]4(CC)C=CCN5CC[C@]31[C@@H]54)C2 | 0.295% [at 53 µM] | – |
| COc1ccc(-n2nc(C(F)F)cc2-c2ccc(S(C)=O)cc2)cc1 (stereo not given) | -1.31% | – |
